Source: PubChem BioAssay
“And” between values parts separate entries of the source, which are not always exact repeats. Equal entries are not always repeated. More than one record can exist for a structure, and the calls need not agree. The source made the active and inactive calls.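 How the source made its calls, unless noted: active means compounds whose cell count with miR-34 switched on is under 0.7 times the count with it off; inactive means the rest.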

What was measured:
[1] = hESC survival regulators, cell-based (AID 493140; call rule not given here;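 further: cells exposed to compounds for four days before counting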); details: human embryonic stem cell survival screen; stronger effect = higher value
[2] = liver-stage malaria parasite growth inhibition, primary screen, cell-based, HepG2, luciferase luminescence, HepG2 viability (AID 624349; in the data active means parasite load remaining mostly below about 12%, no sharp cut-off; inactive means mostly above about 10%;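 further: 100% = mean of DMSO negative control wells on the same plate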); details: P. berghei liver stage in HepG2, luciferase luminescence, concentration not given here; parasite load remaining: stronger effect = lower value; viability: measured here: HepG2 viability without parasites
[3] = stimulators of nuclear beta-catenin in C2C12, primary screen, imaging, WNT3A-conditioned medium, mouse C2C12, NPC library (AID 1117326; in the data active means nuclear beta-catenin stimulation mostly above about 4.2%, no sharp cut-off; inactive means mostly below about 10%; further: reference of the scale not given here); details: stronger effect = higher value
[4] = stimulators of insulin release from INS-1E, primary screen, cell-based, 5 mM glucose, NPC library (AID 1117329;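 active means compound raises insulin release from rat beta cells at 5 mM glucose, no numeric limit stated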; further: reference of the scale not given here); details: rat INS-1E insulin secretion, at 10 µM, stronger effect = higher value
[5] = growth inhibition of GSK3B-pretreated HCT116 cells – cell-based, CellTiter-Glo, 0.2 to 20 µM (AID 1117336;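 active means compounds lowering colon cancer cell viability after pretreatment blocking the GSK3B kinase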); details: HCT116 viability after GSK3B inhibitor, at 20 µM, stronger effect = higher value
[6] = inhibition of endothelial tube formation, primary screen, imaging, VEGF stimulated, CD31 staining, tube area, NPC library (AID 1117340;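 active means compound that reduces growth-factor-driven endothelial tube area in a mixed cell culture, no cutoff stated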); details: VEGF-stimulated ADSC/ECFC co-culture, at 10 µM, stronger effect = higher value
[7] = glucagon-like peptide 1 release enhancers, primary assay, NCI-H716 cell line, NPC library (AID 1117341;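 active means compound raises GLP1 secretion from the human gut endocrine cells, with no numeric limit stated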; further: reference of the scale not given here); details: NCI-H716 cells, at 10 µM, stronger effect = higher value
[8] = HCT116 colon cancer cell growth inhibition, primary screen, CellTiter-Glo luminescence, NPC library (AID 1117342;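 active means compounds that lower survival of HCT116 colon cancer cells in the luminescence readout, no numeric limit stated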); details: at 20 µM (top of the series)
[9] = CellTiter-Glo luminescent readout of SW480 viability loss, NPC library primary (AID 1117343;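 active means compounds that lower viability of the colon cancer cells in the luminescence readout, with no numeric limit stated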); details: CellTiter-Glo luminescence; at 20 µM (top of the series) unless noted
[10] = decreased DLD-1 cellular survival, CellTiter-Glo luminescent readout, NPC compound collection, primary HTS (AID 1117346;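 active means compounds that lower survival of DLD-1 colon cancer cells in the luminescence readout, no cutoff given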); details: DLD-1 viability, CellTiter-Glo luminescence; at 20 µM (top of the series)
[11] = sensitizers of A549 cells to miR-34 induction, primary screen, imaging, A549 dox-inducible miR-34, nuclei and caspase counts (AID 1347080); details: A549 miR-34 inducible, Hoechst nuclei count, 48 h
[12] = survival rescue of mitochondrial mutant cells in low glucose, primary screen, MELAS cybrids, Rieske KO mouse fibroblasts, CellTiter-Glo (AID 1508586;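 active means mean z-score across replicates of 1.96 or higher in either the MELAS or the Rieske mutant cell line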;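 further: z relative to plate mean and SD of compound and empty wells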)
[13] = biological target: NAD(+) hydrolase SARM1 (Homo sapiens) (UniProt Q6SZW1); test: SARM1 TIR NADase inhibitors, cell lysate, NAD-Glo luminescence (AID 1508614;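 active means compound whose remaining NAD level is above about 45 nM, limit read from the data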); details: SAM-TIR HEK293T lysate NADase, at 1 µM, stronger effect = higher value
NAD(+) hydrolase SARM1 (Homo sapiens), sequence (Q6SZW1 whole entry, looked up): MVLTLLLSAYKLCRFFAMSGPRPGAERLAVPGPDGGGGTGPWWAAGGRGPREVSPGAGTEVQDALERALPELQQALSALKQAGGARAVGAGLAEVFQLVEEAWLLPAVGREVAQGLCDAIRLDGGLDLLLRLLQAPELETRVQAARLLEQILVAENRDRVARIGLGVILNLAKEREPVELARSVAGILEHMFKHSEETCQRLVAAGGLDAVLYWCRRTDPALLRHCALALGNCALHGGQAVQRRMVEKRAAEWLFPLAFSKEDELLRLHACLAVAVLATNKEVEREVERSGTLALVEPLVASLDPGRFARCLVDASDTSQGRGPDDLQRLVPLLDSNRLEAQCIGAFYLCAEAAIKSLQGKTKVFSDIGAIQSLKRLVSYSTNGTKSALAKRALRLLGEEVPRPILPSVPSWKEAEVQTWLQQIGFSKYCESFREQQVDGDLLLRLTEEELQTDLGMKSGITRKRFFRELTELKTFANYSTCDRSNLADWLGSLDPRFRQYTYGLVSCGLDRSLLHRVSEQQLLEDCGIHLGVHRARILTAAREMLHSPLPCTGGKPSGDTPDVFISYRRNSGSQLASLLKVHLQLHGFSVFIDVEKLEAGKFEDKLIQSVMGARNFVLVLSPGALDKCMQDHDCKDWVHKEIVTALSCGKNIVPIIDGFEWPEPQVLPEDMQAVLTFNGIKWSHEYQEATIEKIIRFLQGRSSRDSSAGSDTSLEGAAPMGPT

[14] = viability rescue of complex I mutant cybrids, primary screen, cell-based, galactose medium, ATP luminescence (AID 1645843;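 active means z-score of at least 1.8 in each of two replicates, scored against plate mean and spread of sample wells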;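 further: positive z means more ATP and so rescue of galactose-driven cybrid death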); details: complex I mutant cybrid cells, 72 h, stronger effect = higher value
[15] = stronger effect = lower value, cell number ratio, induced over uninduced
[16] = measured here: relative caspase fold change +Dox/-Dox
[17] = measured here: total cells with miR-34 induction, stronger effect = lower value
[18] = measured here: total cells without miR-34 induction
[19] = MELAS cybrid survival, CellTiter-Glo 48 h, stronger effect = higher value
[20] = Rieske KO mouse fibroblast survival, CellTiter-Glo 72 h

| Structure (SMILES) | survival [1] | parasite load remaining [2] | viability [2] | nuclear beta-catenin stimulation ([3]; at 10 µM) | nuclear beta-catenin stimulation ([3]; stimulation, at 2 µM) [%] | insulin secretion stimulation [4] | viability decrease [5] | tube area decrease [6] | GLP1 secretion stimulation [7] | inhibition of viability [8] | viability decrease (inhibition) [9] | viability decrease (inhibition) [10] | fold change [11, 15] | fold change [11, 16] | cell count [11, 17] | cell count [11, 18] | z-score [12, 19] | z-score [12, 20] | remaining NAD [13] | z-score [14] |
| --- | --- | --- | --- | --- | --- | --- | --- | --- | --- | --- | --- | --- | --- | --- | --- | --- | --- | --- | --- | --- |
| O=C(O)COC(=O)Cc1ccccc1Nc1c(Cl)cccc1Cl | 18.6 (inactive) | 25.9% (inactive) and 102% (inactive) and 21.3% (inactive) | 47% and 92.7% and 77% | 1.1% (inactive) | -1 | 3.2% (inactive) | 30.7% (inactive) | -0.5% (inactive) | 1% (inactive) | 26% (inactive) | 83.7% (active) | 20.5% (inactive) | 0.899 (inactive) and 0.88 (inactive) | 1.19 and 1.2 | 8790 and 10000 | 9770 and 11400 | -0.0312 (inactive) and 0.298 (inactive) | -0.0287 and -0.406 | 10 nM (inactive) | 0.67 (inactive) |
| CC(C)(CO)[C@@H](O)C(=O)NCCCO | 26.3 (inactive) | 20.9% (inactive) and 97.7% (inactive) and 20.3% (inactive) | 47.1% and 90.5% and 98.9% | 1.6% (inactive) | 1.3 | -2.9% (inactive) | -4.45% (inactive) | 10.3% (inactive) | 3.1% (inactive) | 4.3% (inactive) | 100% (active) | -5.1% (inactive) | 0.883 (inactive) and 0.939 (inactive) | 1.21 and 2.44 | 8270 and 12000 | 9370 and 12800 | 0.185 (inactive) | 0.0963 | 10 nM (inactive) |  |
| C=CCN1C[C@H](C(=O)N(CCCN(C)C)C(=O)NCC)C[C@@H]2c3cccc4[nH]cc(c34)C[C@H]21 |  | 25.1% (inactive) | 72% | -1.1% (inactive) | 0.7 | 0% (inactive) | -6.9% (inactive) | -11.9% (inactive) | 0.5% (inactive) | -2% (inactive) | 22.3% (inactive) | 59% (active) | 0.881 (inactive) | 1.06 | 8560 | 9720 | -0.306 (inactive) | -1.44 |  | -0.085 (inactive) |
| CC(C)Nc1cccnc1N1CCN(C(=O)c2cc3cc(NS(C)(=O)=O)ccc3[nH]2)CC1 |  | 42.2% (inactive) | 102% | 0.8% (inactive) | -0.4 | -1.5% (inactive) | -11.6% (inactive) | -1.5% (inactive) | 2.1% (inactive) | 28.8% (inactive) | 0.9% (inactive) | -21.2% (inactive) | 0.904 (inactive) | 1.31 | 9200 | 10200 | 0.775 (inactive) and 1.98 (active) | 0.201 and 1.19 |  | 0.98 (inactive) |
| CC(=O)N(CC(O)CO)c1c(I)c(C(=O)NCC(O)CO)c(I)c(C(=O)NCC(O)CO)c1I (configuration not stated) | 14.3 (inactive) | 114% (inactive) and 69.4% (inactive) | 108% and 73.4% | -2.4% (inactive) | -1.5 | 7% (inactive) | -5% (inactive) | 1.5% (inactive) | -5.6% (inactive) | 4.5% (inactive) | 4.9% (inactive) | 0.4% (inactive) | 0.842 (inactive) | 1.09 | 8930 | 10600 | 0.412 (inactive) | -0.115 | 10 nM (inactive) |  |
| Cc1ccc(Cl)c(OCC(O)CNC(C)(C)C)c1 (configuration not stated) |  |  |  | 0.2% (inactive) | 0.1 | 1% (inactive) | -43.6% (inactive) | -6.8% (inactive) | 0% (inactive) | -1.43% (inactive) | -8.9% (inactive) | -15.9% (inactive) | 0.861 (inactive) | 0.19 | 8600 | 9990 | 0.548 (inactive) | -0.195 |  | 0.405 (inactive) |
| CC(=O)[C@H]1CC[C@H]2[C@@H]3C=CC4=CC(=O)CC[C@@]4(C)[C@@H]3CC[C@]12C | 6.67 (inactive) | 84.3% (inactive) | 94.2% | 4.5% (inactive) | 1.5 | -1.8% (inactive) | 6.3% (inactive) | 4.8% (inactive) | 3.1% (inactive) | 14.9% (inactive) | 64.2% (active) | 5.4% (inactive) | 0.855 (inactive) | 1.43 | 8320 | 9730 | 0.367 (inactive) | 0.105 | 10 nM (inactive) |  |
| O=c1[nH]c2ccccc2n1CCCN1CCN(C(c2ccccc2)c2ccccc2)CC1 |  | 29.6% (inactive) | 106% | 2.7% (inactive) | 2 | 1.95% (inactive) | 72% (active) | 20.5% (inactive) | 1.4% (inactive) | 76.3% (active) | 110% (active) | 78.8% (active) | 0.906 (inactive) | 1.22 | 8130 | 8980 | -0.355 (inactive) | -0.351 |  | -1.56 (inactive) |
| CC1=C(C(=O)OC(C)C)C(c2cccc([N+](=O)[O-])c2)C(C(=O)OC2CN(C(c3ccccc3)c3ccccc3)C2)=C(N)N1 (configuration not stated) |  |  |  | -2% (inactive) | 2.2 | 5.2% (inactive) | 111% (active) | 109% (active) | 40.3% (active) | 113% (active) | 133% (active) | 102% (active) | 0.933 (inactive) | 0.636 | 7560 | 8100 | -0.296 (inactive) | -0.252 |  |  |
| NC(CO)(CO)CO |  |  |  | 1.8% (inactive) | 3.7 | -0.6% (inactive) | -2.3% (inactive) | -6% (inactive) | 3.3% (inactive) | -37% (inactive) | -8% (inactive) | 2.75% (inactive) | 0.909 (inactive) | 0.61 | 8750 | 9620 | -0.338 (inactive) | -0.156 |  |  |
